Common to all, as to experiment: NCI-60 one-dose screen, 48 h (100 = growth as untreated, 0 = no growth, -100 = all killed)
Common to all, as to settings: 10 µM unless noted

Test [1] relates to T-47D breast.
In test [2] the test system is BT-549 breast.
The subject of test [3] is MDA-MB-435 melanoma.
The test system of test [4] is SW-620 colon.
In test [5] the test system is MCF7 breast.
Test [6] concerns HCT-116 colon.
In test [7] the test system is HCC-2998 colon.
In test [8] the test system is KM12 colon.

In PubChem BioAssay (NCI) one finds growth data, which are given here for 32 molecules.

Compounds without any hit were thinned out: in the full panel of roughly 83,000, 20% have a hit.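 Cells were grown in 96-well plates and exposed to the test compound at a single concentration for 48 hours; results are reported as percent growth, with values below 10 considered active.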 Unmarked numbers belong to inactive results. The source made the active and inactive calls.

For `COc1cc(NCc2ccc3nc(N)nc(N)c3c2C)cc(OC)c1OC` (tested in a mixture with another compound), the growth is 47.1% in test [1]; 56.1% in test [2]; 33.1% in test [3]; 32.4% in test [4]; 21.3% in test [5]; 20.6% in test [6]. Further, the growth in test [7] is 14.3%; in test [8] it was 14.8%.
As for `c1csc(-c2[nH]nc3c2CCc2ccccc2-3)c1`, the growth in test [1] was -61.7% (active); in test [2], 98.5%; in test [3], 104%; in test [4] it was 106%; in test [5] it was 5.26% (active); in test [6] it was 99.1%. The growth in test [7] was 43.6%; in test [8], 23.5%.
As for `CN(C)c1ccc2cc3c(cc2c1)Oc1ccccc1N3.[Cl][Zn][Cl]`, the growth was -18.9% (active) in test [1]; 105% in test [2]; 6.73% (active) in test [3]; 11.8% in test [4]; 3.32% (active) in test [5]; 8.67% (active) in test [6]. Besides, the figures for the growth in test [7] and in test [8] were 103% and 79.6%, respectively.
In the case of `CCOC(=O)/C(=C\c1ccc2ccccc2c1)P(=O)(OCC)OCC`, the growth in test [1] was 32.4%; in test [2], 39.8%; in test [3] it was 24%; in test [4] it was 2.35% (active); in test [5], 15.3%; in test [6] it was 4.87% (active). The growth in test [7] is 13.6%; in test [8], 39.2%.
Turning to `CCc1cccc(CC)c1N1C(=O)C=CC1=O`, the growth in test [1] is 102%; in test [2], 116%; in test [3], 111%; in test [4], 108%; in test [5], 110%; in test [6], 88.5%. Moreover, the results for the growth in test [7] and in test [8] were 117% and 110%, respectively.
As to `Clc1ccc(-n2ncc3c(NCCCN4CCOCC4)ncnc32)cc1`, the growth in test [1] is 85.3%; in test [2], 101%; in test [3], 98.9%; in test [4], 104%; in test [5], 89.9%; in test [6] it was 94.9%. In addition, the growth in test [7] was 105%; in test [8], 103%.
With `Nc1cc(-c2ccccc2)ccc1O`, the growth in test [1] was 88.3%; in test [2] it was 79.3%; in test [3], 111%; in test [4] it was 121%; in test [5] it was 102%; in test [6], 98.1%. The growth in test [7] was 83.8%; in test [8], 102%.
For the molecule `S=C=Nc1ccc(N2CCOCC2)cc1`, the growth is 74.3% in test [1]; 97.1% in test [2]; 92% in test [3]; 103% in test [4]; 79.3% in test [5]; 86.6% in test [6]. The growth in test [7] was 99.3%; in test [8], 103%.
On to `Cc1cc(C)c(C#N)c(Sc2nc(C)c([N+](=O)[O-])c(C)c2C#N)n1`, for which the growth in test [1] is 68.7%; in test [2] it was 43.1%; in test [3], 42.9%; in test [4] it was 19.2%; in test [5], 26.4%; in test [6], 9.65% (active). In addition, the growth is 100% in test [7] and 60.8% in test [8].
As for `Clc1ccccc1C(c1ccccc1)(c1ccccc1)n1ccnc1`, the growth in test [1] is 13.4%; in test [2], 42.5%; in test [3] it was 33.8%; in test [4], 43.6%; in test [5] it was 18.3%; in test [6], 22.3%. Besides, the growth is 52% in test [7] and 27% in test [8].
Take `CN=C(N)N/N=C(\c1ccccc1)c1ccc(Br)cc1`: the growth is 39.3% in test [1]; 21.5% in test [2]; -60.8% (active) in test [3]; 29.4% in test [4]; 4.81% (active) in test [5]; 8.58% (active) in test [6]. The growth in test [7] was -61.1% (active); in test [8], 9.22% (active).
Consider `Cc1ccc2cccc(OC(=O)Nc3cccc(C(F)(F)F)c3)c2n1`, for which the growth in test [1] is 47.1%; in test [2], 108%; in test [3], 91.3%; in test [4], 58%; in test [5], 72.2%; in test [6], 38%. Further, the values for the growth in test [7] and in test [8] were 87.6% and 44.5%, respectively.
Regarding `Cc1oc2c(C)c3oc(=O)cc(C)c3cc2c1CCl`, the growth was 53.9% in test [1]; 68.8% in test [2]; 63.4% in test [3]; 76.7% in test [4]; 49% in test [5]; 71.1% in test [6]. Besides, the growth was 98.8% in test [7] and 90.1% in test [8].
Regarding `Oc1c(Cl)cc(Cl)cc1C=NCC1CCC(CN=Cc2cc(Cl)cc(Cl)c2O)CC1` (stereo not drawn), the growth in test [1] was 71.4%; in test [2] it was 90.4%; in test [3], 88.8%; in test [4], 116%; in test [5], 78.1%; in test [6] it was 74.9%. In addition, the growth in test [7] is 107%; in test [8], 93.6%.
Take `COC(=O)[C@]1(C)CCC[C@]2(C)c3ccc(C(C)C)cc3C(=O)[C@@H](Br)[C@@H]12`: the growth in test [1] is 53.1%; in test [2] it was 116%; in test [3], 91.8%; in test [4], 86.3%; in test [5], 57.6%; in test [6], 85.3%. Also, the growth in test [7] was 106%; in test [8], 104%.
Consider `Cc1c(O)ccc(SC#N)c1C`, for which the growth in test [1] is 94%; in test [2] it was 104%; in test [3], 105%; in test [4], 103%; in test [5], 116%; in test [6], 88%. Further, the figures for the growth in test [7] and in test [8] were 96.5% and 97.2%, respectively.
Regarding `S=c1[nH]c2cc(Cl)ccc2s1`, the growth in test [1] is 90.4%; in test [2], 100%; in test [3] it was 98.8%; in test [4], 113%; in test [5], 95.2%; in test [6], 96.6%. Besides, the growth in test [7] was 97.4%; in test [8] it was 96.5%.
For `O=[N+]([O-])c1ccc(C2N(Cc3ccc(Cl)cc3)CCN2Cc2ccc(Cl)cc2)cc1`, the growth was 90% in test [1]; 98.2% in test [2]; 91.5% in test [3]; 98.1% in test [4]; 87.3% in test [5]; 72.8% in test [6]. The growth in test [7] is 95.4%; in test [8], 101%.
`C/C(=N\NC(=S)N1CC2CCC(CC2)C1)c1ccccn1`: the growth in test [1] is 17.4%; in test [2] it was 30.4%; in test [3], 11.5%; in test [4], 14.3%; in test [5], 13.3%; in test [6] it was 7.24% (active). For the same molecule, the growth was 29.3% in test [7] and 9.58% (active) in test [8].
Regarding `O=C1C=CC(=O)N1C1CCCCCCCCCCC1`, the growth in test [1] is 56.9%; in test [2] it was 87.5%; in test [3] it was 82.6%; in test [4], -27.4% (active); in test [5] it was 69.8%; in test [6] it was 0.595% (active). Besides, the figures for the growth in test [7] and in test [8] were 106% and 104%, respectively.
As for `CC(=O)c1c(O)c(C)c(O)c2c1OC1=CC(=O)C(C(C)=O)C(=O)C12C` (stereo not drawn), the growth in test [1] is 102%; in test [2], 55.8%; in test [3], 78.5%; in test [4] it was 74.7%; in test [5] it was 128%; in test [6] it was 94%. The growth in test [7] was 58.1%; in test [8], 72.6%.
As to `CCOc1ccc(C(C[N+](=O)[O-])Sc2ccccc2N)cc1` (stereo not drawn), the growth was 42.8% in test [1]; -74.9% (active) in test [2]; 3.44% (active) in test [3]; -40.4% (active) in test [4]; 0.363% (active) in test [5]; -55.6% (active) in test [6]. The growth in test [7] is -82.3% (active); in test [8], -51.3% (active).
As for `Cc1cc(C(N)=O)cc(C)c1C(=O)OCCCl`, the growth in test [1] is 95.8%; in test [2] it was 111%; in test [3], 98%; in test [4] it was 103%; in test [5], 101%; in test [6], 97%. Further, the growth in test [7] is 95.8%; in test [8] it was 93.6%.
Turning to `N=C(N)Sc1cccc[n+]1[O-]`, the growth in test [1] was 63.1%; in test [2], 80.3%; in test [3], 62.9%; in test [4], 46.9%; in test [5], 14.6%; in test [6], 9.31% (active). In addition, the values for the growth in test [7] and in test [8] were 74.7% and 55.1%, respectively.
As to `C/C=C/c1cc2c(c(=O)o1)C(=O)[C@@H](O)[C@H](C)O2`, the growth in test [1] was 20.4%; in test [2], 18.2%; in test [3], 65.6%; in test [4], 19.5%; in test [5], 26.1%; in test [6], 14.1%. The growth in test [7] is 79.5%; in test [8], 42.2%.
On to `O=C1C=CC(=O)N1c1ccc(O)cc1`, for which the growth was 83.3% in test [1]; 103% in test [2]; 107% in test [3]; 95.6% in test [4]; 102% in test [5]; 106% in test [6]. For the same molecule, the growth in test [7] is 105%; in test [8], 109%.
For the molecule `CCc1cnc2ccccc2c1/C=C/c1ccc(N(C)C)cc1`, the growth in test [1] is 31.3%; in test [2], 49.8%; in test [3], 7.56% (active); in test [4], 32.1%; in test [5], 20%; in test [6], 24.6%. The growth in test [7] was 68.4%; in test [8], 25.5%.
As to `Cc1cc(=O)oc2cc(O)cc(O)c12`, the growth in test [1] was 90.5%; in test [2], 101%; in test [3] it was 94.7%; in test [4] it was 92%; in test [5], 98%; in test [6] it was 90.5%. The growth in test [7] and in test [8] was 111% in each case.
Regarding `C[C@@]1(CO)[C@H](O)CC[C@@]2(C)[C@H]1CC[C@H]1C[C@@H]3C[C@@]12CC[C@@]3(O)COC(=O)CN`, the growth was 61.8% in test [1]; 46.3% in test [2]; 55.1% in test [3]; 50.9% in test [4]; 36.9% in test [5]; 33.3% in test [6]. Moreover, the growth in test [8] was 61.8%.
Turning to `Cc1ccc(NC2=CC(=O)C(=O)c3ccccc32)cc1`, the growth in test [1] was 21.1%; in test [2], -41.1% (active); in test [3] it was -80.5% (active); in test [4], -19.6% (active); in test [5], -57.4% (active); in test [6], -26.9% (active). Also, the growth in test [7] is 28.4%; in test [8] it was 22.1%.
Turning to `COc1c(C)c2c(c(O)c1C/C=C(\C)CCC(=O)O)C(=O)OC2`, the growth is 44.7% in test [1]; 35.4% in test [2]; 30.1% in test [3]; 21.7% in test [4]; 23.9% in test [5]; 13.3% in test [6]. The growth in test [8] was 29.1%.
Take `C[n+]1ccccc1C[n+]1ccccc1`: the growth was 105% in test [1]; 108% in test [2]; 115% in test [3]; 118% in test [4]; 92.3% in test [5]; 107% in test [6]. Also, in test [8], the growth is 103%.
